# Measured values: PubChem BioAssay AID827 (SRMLSC, 2007)
# The whole screen tested about 140,000 compounds, of which about 1,700 (1.2%) were called active. Many of the other results were omitted from the sample, so actives are more common in it than they were. Values without a mark were called inactive.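 Rule for the calls: active = viability at or below a set limit, 4 SD under the median of all tested compounds (cut at about 3.7% in these data); inactive = the rest.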
# Test: growth suppression of PTEN-null HCT116, primary screen, cell-based, CellTiter-Glo (AID 827);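 note: PTEN knockout HCT116 line with beta catenin targeted HCT116 as companion control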
# Details: 60 h, at 10 µM, active compounds read low
row,SMILES,viability
1,CSc1nc(N)c(C#N)c(-c2ccccc2Cl)c1C#N,86.3%
2,CCOC(=O)/C(=C\c1ccc([N+](=O)[O-])cc1)C(=O)c1cc(C(C)=O)c(Nc2ccccc2)s1,1.45% (active)
3,Cn1cc(/C=C/c2nc3ccccc3c(=O)n2-c2cccc([N+](=O)[O-])c2)c2ccccc21,62.3%
4,Cc1nn(Cc2ccccc2)c(C)c1C(=O)NCCN1C(=O)S/C(=C\c2ccc(F)cc2)C1=O,97.4%
5,COc1ccc(N2C(=O)C(CC(=O)Nc3ccc(F)cc3)N(CCc3cccs3)C2=O)cc1 (stereo not drawn),84.4%
6,Cc1[nH]n(-c2cccc(Cl)c2)c(=O)c1/C=N/n1c(C)nc2ccccc2c1=O,89.2%
7,CSc1nc(-c2ccccc2)nc(C(Cl)Cl)n1,2.06% (active)
8,COc1cccc2cc(C(=O)N3CCN(C(=O)c4ccccc4)CC3)c(=O)oc12,87.7%
9,Cc1cccc(NC(=O)c2sc(-c3ccccc3)nc2-c2ccc([N+](=O)[O-])cc2)c1,73.5%
10,O=C(/C=C/c1ccc(Cl)cc1Cl)NCc1ccco1,96.5%
11,O=C(Nc1cc(C(F)(F)F)ccc1Cl)C(=O)N1CCCCC1,91.1%
12,COc1cccc(/C=N/Nc2ncc(C(F)(F)F)cc2Cl)c1O,2.37% (active)
13,O=C(Nc1cccc2ccccc12)N1CCN(Cc2ccc3c(c2)OCO3)CC1,1.32% (active)
14,CCOC(=O)c1c(C)[nH]c(=S)c(C#N)c1-c1ccccc1,102%
15,CCOc1ccc(C(=O)NC(=S)Nc2ccc(NC(=O)C(C)C)cc2)cc1[N+](=O)[O-],87.9%
16,Cc1cc(C(=O)N/N=C/c2cc([N+](=O)[O-])cc(C)c2O)n[nH]1,83%
17,Cc1[nH]n(-c2ccc(Cl)cc2)c(=O)c1/C=N/n1c(C)nc2ccccc2c1=O,33.6%
18,CC(C)CCN1C(=O)c2ccc(C(=O)Nc3cccc(S(N)(=O)=O)c3)cc2C1=O,88.8%
19,COc1ccccc1N1CCN(Cc2nnnn2CCc2ccccc2)CC1,104%
20,CCN(CC)CCOc1ccc2c(c1)C(=NNC(=O)c1ccccn1)c1cc(OCCN(CC)CC)ccc1-2,0.61% (active)
21,CC(CC(=O)Nc1cc(C(F)(F)F)ccc1Cl)c1ccccc1 (stereo not drawn),51.3%
22,O=C(NNC1=NCCC1)c1cccc(S(=O)(=O)N2CCCCC2)c1,96.7%
23,CCN1/C(=C/c2ccc3ccc(C)cc3[n+]2CC)Sc2ccccc21,2.61% (active)
24,CCc1nnc(NC(=O)[C@@H](NC(=O)c2cccc(C)c2)C(C)C)s1,80.8%
25,O=C(COC(=O)[C@H](Cc1ccccc1)NC(=O)c1cccs1)Nc1cc(F)ccc1F,91.4%

row,SMILES,viability
1,CC(Sc1nnc2c(n1)C1CCC2(C)C1(C)C)C(=O)Nc1ccccc1 (stereo not drawn),87.5%
2,O=C(/C(=C/c1cccc(Cl)c1)c1nc2ccccc2[nH]1)c1ccccc1,1.59% (active)
3,COc1ccccc1-n1nnnc1S(=O)(=O)Cc1ccc(Cl)cc1,3.39% (active)
4,Cc1ccc(-n2[nH]c(C)c(/C=N/NC(=O)c3cccc([N+](=O)[O-])c3)c2=O)cc1C,2.5% (active)
5,CC(C[N+](C)(C)C)OC(N)=O (stereo not drawn),1.03% (active)
6,Cc1ccc(Oc2cc(NC(=O)CCCn3nc(C)c([N+](=O)[O-])c3C)cc([N+](=O)[O-])c2)cc1,71.1%
7,CC(=O)NC1C(OCc2ccccc2)OC(COC(C)=O)C(OC(C)=O)C1OC(C)=O (stereo not drawn),96.9%
8,CC(C)Nc1nnc(SCC(=O)/C=C2\N(C)c3ccccc3C2(C)C)s1,79%
9,COc1ccc(C2CC(c3ccccc3)=NN2C(=O)CSc2nccc(=O)[nH]2)cc1 (stereo not drawn),101%
10,CCn1c(SCc2ccc(C)cc2)nnc1-c1nn(-c2ccccc2)ccc1=O,87.8%
11,COc1cc(NS(=O)(=O)c2ccccc2)ccc1-n1nc(C)cc1C,94.5%
12,CCCCc1nc(NCCN)c(C#N)c2c1CSC(C)(C)C2,2.15% (active)
13,N#C/C(=C/c1cccc([N+](=O)[O-])c1)c1nnc2n1CCCCC2,30.1%
14,Cc1ccc(S(=O)(=O)N2CCC(C(=O)N[C@@H](C)C(=O)NCc3ccco3)CC2)cc1,102%
15,CC(C)CC[n+]1ccn(C2=C([O-])c3ccccc3C(=O)/C2=N\S(=O)(=O)c2ccccc2)c1,3.35% (active)
16,CCCCOc1ccc(C(=O)NCc2ccncc2)cc1,70.3%
17,COc1ccc(NC(=O)/C(Cl)=C(/Cl)S(=O)Cc2ccc(C)cc2)cn1 (stereo not drawn),0.92% (active)
18,Cc1cc(Br)ccc1NC(=O)C1CCCO1 (stereo not drawn),97.1%
19,O=C(O)c1cccc(S(=O)(=O)Nc2ccc(O)cc2Sc2nc3ccccc3s2)c1,94%
20,Cc1nc(NCCN)c(C#N)c2c1COC(C)(C)C2,101%
21,C/C(O)=C\c1nc(=O)c2c(C)cc(C)nc2n1-c1ccccc1,2.19% (active)
22,O=C(CSc1nc2ccc([N+](=O)[O-])cc2[nH]1)c1ccc(Cl)cc1,103%
23,CCOC(=O)C1=C(C)Nc2nc3ccccc3n2C1c1cccs1 (stereo not drawn),90.1%
24,COc1ccc(C(=O)CSc2nnc(NC(=O)C3CC(=O)N(c4cccc(OC)c4)C3)s2)cc1 (stereo not drawn),94.8%
25,CCc1ccc(NC(=O)c2ccc(Cn3cc([N+](=O)[O-])cn3)cc2)cc1,99%

row,SMILES,viability
1,C=CCNC(=O)COC(=O)c1ccccc1C(=O)N(C)C1CCCCC1,92.8%
2,COc1cc(NC(=O)Nc2ccc(C)cc2)cc([N+](=O)[O-])c1,79.8%
3,CSc1nc2ccccc2cc1/C=C(\C#N)c1ccc(Cl)cc1Cl,3.51% (active)
4,O=C(Nc1ccccc1)/C(=C/c1ccc([N+](=O)[O-])cc1)NC(=O)c1ccccc1,95.2%
5,COc1ccc(C/C(C)=N/NC(=O)c2cc(C)oc2C)cc1,98.5%
6,COc1ccccc1CNC(=O)CN1CCC(n2cnc3cc(F)ccc32)CC1,101%
7,c1ccc2[nH]c(NCCN3CCOCC3)nc2c1,103%
8,COc1ccc(CC(=O)Nc2ccc(-c3nnc(-c4ccc(C)cc4)o3)cc2)cc1,2.56% (active)
9,O=C(Nc1ccc2c(c1)OCCO2)c1cnccn1,97.3%
10,Cc1c(C2=CCN(S(=O)(=O)c3ccc(Cl)cc3)CC2)c2ccccc2n1C,74%
11,CCOc1ccc(C(=O)NC(=S)Nc2ccc(N3CCOCC3)c(Cl)c2)cc1[N+](=O)[O-],70.2%
12,CCOC(=O)C1=C(c2ccc(OC)cc2)C(=O)c2ccccc2C1=O,1.48% (active)
13,Cn1cc([N+](=O)[O-])c(C(=O)Nc2cnn(Cc3ccc(F)cc3)c2)n1,3.56% (active)
14,C=CCOc1ccc(/C=N/NC(=O)C(C)Sc2ccccn2)cc1OCC (stereo not drawn),103%
15,CCC1CCc2c(sc(NC(C)=O)c2C#N)C1 (stereo not drawn),95.5%
16,O=C1C2C3C=CC(C4CC34)C2C(=O)N1c1nccs1 (stereo not drawn),101%
17,Cc1ccccc1C(CC(=O)c1cccs1)C(C#N)C#N (stereo not drawn),3.71% (active)
18,CCN(CC)S(=O)(=O)c1ccc(C)c(NC(=O)COc2ccc(Br)cc2Cl)c1,84.6%
19,Cc1ccc(CN2C(=O)N/C(=C/c3cc(C)n(-c4ccccn4)c3C)C2=O)cc1,84.5%
20,CCOC(=O)CN(Cc1ccc(OC)c(OC)c1)S(=O)(=O)c1ccc(OC)cc1,96.9%
21,C/C(=N/NS(=O)(=O)c1ccccc1)c1ccc(NC(=O)C(F)(F)F)cc1,96.4%
22,Cc1[nH]c2ccccc2c1C(=O)COC(=O)C(C)C,112%
23,O=C(Nn1c(-c2ccc(Cl)cc2)nc2ccccc2c1=O)c1cccnc1Cl,102%
24,COc1ccc(NC(=O)c2nc(-n3nc(C)cc3C)ccc2Cl)cc1Cl,72.5%
25,COc1ccccc1NC(=O)CCCc1c[nH]c2ccccc12,92.8%

row,SMILES,viability
1,C/C(=N/NC(=O)C1COc2ccccc2O1)c1ccco1 (stereo not drawn),96.5%
2,Oc1c(CN2CCN(c3ccc(F)cc3)CC2)cc(Cl)c2cccnc12,4.32%
3,Cc1nn(C)c(C(=O)NNC(=S)NC2CCCCC2)c1Cl,95.4%
4,CC1CCN(c2ccc(C(=O)Nc3nnc(C4CC4)s3)cc2[N+](=O)[O-])CC1,96.1%
5,O=C(NCCOCc1ccc(Cl)cc1)c1ncn[nH]1,101%
6,O=C(Cc1ccc(Cl)c(Cl)c1)Nc1ccc(SC(F)F)cc1,26.6%
7,COc1cccc(NC(=O)Cc2ccc(C)cc2)c1,113%
8,COc1ccc(CCN(C(=O)COc2ccccc2)c2nc(-c3ccccc3)cs2)cc1OC,74.5%
9,O=C(NCc1ccc2c(c1)OCO2)c1ccc2c(c1)C(=O)N(CC1CCCO1)C2=O (stereo not drawn),1.19% (active)
10,S=c1[nH]nc(-c2cccnc2)n1/N=C/C(Cl)=C\c1ccccc1,8.01%
11,COc1ccc(-c2cc(C(=O)NC(Cc3c[nH]c4ccccc34)C(=O)O)c(C)o2)cc1OC (stereo not drawn),99.7%
12,CCOC(=O)C1=C(C)N=c2s/c(=C\C(=O)OC)c(=O)n2C1c1ccc(OC)cc1 (stereo not drawn),95.2%
13,COc1ccc(O[C@H]2C=C[C@@H](c3ccccc3)O[C@@H]2CO/N=C/C[C@@H]2C=C[C@H](OC(C)=O)[C@@H](COC(C)=O)O2)cc1,85%
14,N=c1c2c(-c3ccccc3)c(-c3ccccc3)oc2ncn1Cc1ccco1,54.2%
15,COc1ccccc1C(=O)Nc1ccc(OCc2nnc3c4ccccc4c(C)nn23)cc1,101%
16,Cc1ccc(-c2nn(-c3ccccc3)cc2C(=O)Nc2cccc(S(=O)(=O)N3CCOCC3)c2)cc1,89.5%
17,O=C1/C(=C\c2ccccc2Cl)SC(=S)N1CCC(=O)N1CCCc2ccccc21,2.6% (active)
18,CCOc1ccc(NC(=O)CCC(=O)N/N=C/c2ccc([N+](=O)[O-])s2)cc1,6.05%
19,C/C(=N\NC(=O)c1ccc(CSc2nc(C)cc(C)n2)cc1)C1CCCCC1,93%
20,CCCCN(C)CCC(=O)Nc1ccc(Cl)cc1,91.2%
21,c1ccc2c(c1)C(=NC1CCCCC1)NC2=NC1CCCCC1,1.88% (active)
22,CCC(C)NCCOCCOc1ccc(Br)cc1C (stereo not drawn),71%
23,CCCc1cc(=O)[nH]c(SCC(=O)N2CCN(S(=O)(=O)c3ccc(C)cc3C)CC2)n1,93%
